Experimental data from PubChem BioAssay AID1159580 (chemical genetic matrix, 2015).
Values joined by “and” are separate entries in the source; they are usually repeats but may differ in a detail not shown here. Equal values may be shown once. The whole screen tested about 5,500 compounds, of which about 2,000 (36%) were called active. Roughly 18% stayed inconclusive and do not appear here. No stated cut-off is given here; in the data, active means normalized growth mostly below about 0.91 (no sharp cut-off); inconclusive means no clear call, values can overlap the other calls; inactive means mostly above about 0.92. This is one part of the list.

Test: chemical genetic growth profiling, strain panel (AID 1159580);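 further: tested at 20 µM; growth read once vehicle control cultures reached saturation at 30 °C; 1 = growth at the plate median or of vehicle wells; lower values mean less growth of the strain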
Conditions: S. cerevisiae deletion strains, growth OD

Measured: normalized growth

Oc1cc(O)c2c(c1)O[C@H](c1ccc(O)c(O)c1)[C@H](O)C2
active: locus YBR021W, strain FUR4, active compounds read low 1.21 [resistant]
inactive: locus YAL021C, strain ccr4, active compounds read low 1.02 | locus YAL026C, strain drs2, active compounds read low 1.01 | locus YAL030W, strain snc1, active compounds read low 1 | locus YBL061C, strain skt5, active compounds read low 1.02 | locus YBR009C, strain hhf1, active compounds read low 1.02 | locus YBR023C, strain chs3, active compounds read low 1.01 | locus YBR171W, strain sec66, active compounds read low 1.02 | locus YBR229C, strain ROT2, active compounds read low 1 | locus YBR231C, strain swc5, active compounds read low 1.02 | locus YBR279W, strain paf1, active compounds read low 1.01 | locus YCL011C, strain gbp2, active compounds read low 1.01 | locus YCL016C, strain dcc1, active compounds read low 1 | locus YCL029C, strain bik1, active compounds read low 0.976 | locus YCL061C, strain MRC1, active compounds read low 1.01 | locus YCL069W, strain vba3, active compounds read low 1.01 | locus YCR088W, strain abp1, active compounds read low 1.01 | locus YDL005C, strain med2, active compounds read low 1.01 | locus YDL035C, strain GPR1, active compounds read low 1.03 | locus YDL040C, strain nat1, active compounds read low 0.998 | locus YDL074C, strain BRE1, active compounds read low 1 | locus YDL101C, strain DUN1, active compounds read low 1 | locus YDL185W, strain tfp1, active compounds read low 0.953 | locus YDL192W, strain arf1, active compounds read low 0.992 | locus YDR001C, strain nth1, active compounds read low 1 | locus YDR069C, strain doa4, active compounds read low 1 | locus YDR101C, strain arx1, active compounds read low 0.986 | locus YDR137W, strain rgp1, active compounds read low 1.02 | locus YDR150W, strain NUM1, active compounds read low 0.984 | locus YDR159W, strain sac3, active compounds read low 1.06 | locus YDR162C, strain NBP2, active compounds read low 1.03 | locus YDR195W, strain ref2 0.968 | locus YDR297W, strain sur2, active compounds read low 1.01 | locus YDR318W, strain mcm21, active compounds read low 0.995 | locus YDR334W, strain swr1, active compounds read low 1.01 | locus YDR335W, strain msn5, active compounds read low 0.994 | locus YDR388W, active compounds read low 0.995 | locus YDR392W, strain spt3, active compounds read low 1.01 | locus YDR502C, strain sam2, active compounds read low 1.01 | locus YEL003W, strain gim4, active compounds read low 1.01 | locus YEL037C, strain rad23, active compounds read low 1.02 | locus YEL061C, strain CIN8 (second series), active compounds read low 1 | locus YEL061C, strain CIN8, active compounds read low 0.994 | locus YER015W, strain faa2, active compounds read low 1 | locus YER016W, strain bim1, active compounds read low 1.01 | locus YER110C, active compounds read low 0.969 | locus YER111C, strain swi4, active compounds read low 1 | locus YER155C, strain BEM2 (second series), active compounds read low 1.02 | locus YER155C, strain BEM2, active compounds read low 1 | locus YER167W, strain BCK2, active compounds read low 1.02 | locus YFR010W, strain ubp6, active compounds read low 1.01 | locus YGL078C, strain dbp3, active compounds read low 0.997 | locus YGL086W, strain mad1, active compounds read low 0.994 | locus YGL167C, strain pmr1, active compounds read low 1.01 | locus YGL173C, strain kem1, active compounds read low 1.01 | locus YGL227W, strain vid30, active compounds read low 1.01 | locus YGL240W, strain doc1, active compounds read low 1.04 | locus YGL248W, strain PDE1, active compounds read low 1 | locus YGL253W, strain hxk2, active compounds read low 1.02 | locus YGR135W, strain pre9, active compounds read low 1.01 | locus YGR252W, strain gcn5, active compounds read low 1.13 | locus YHR013C, strain ard1, active compounds read low 0.995 | locus YHR027C, strain rpn1, active compounds read low 1.01 | locus YHR030C, strain SLT2, active compounds read low 1 and 0.992 | locus YHR079C, strain IRE1 (second series), active compounds read low 0.975 | locus YHR079C, strain IRE1, active compounds read low 0.992 | locus YHR094C, strain hxt1, active compounds read low 0.992 | locus YHR129C, strain ARP1, active compounds read low 1 | locus YHR142W, strain chs7, active compounds read low 1.02 | locus YHR200W, strain rpn10, active compounds read low 0.983 | locus YIL066C, strain RNR3, active compounds read low 1.01 | locus YIL073C, strain SPO22, active compounds read low 0.997 | locus YIL125W, strain kgd1, active compounds read low 0.996 | locus YIR030C, strain dcg1, active compounds read low 0.986 | locus YJL092W, strain hpr5, active compounds read low 1.02 | locus YJL095W, strain BCK1 (second series), active compounds read low 1.01 | locus YJL095W, strain BCK1, active compounds read low 0.984 and 1 | locus YJL115W, strain asf1, active compounds read low 1 | locus YJL129C, strain trk1, active compounds read low 1.02 | locus YJL134W, strain LCB3, active compounds read low 0.991 | locus YJL154C, strain vps35, active compounds read low 1.01 | locus YJL164C, strain tpk1, active compounds read low 1 | locus YJL166W, strain qcr8, active compounds read low 1.02 | locus YJL168C, strain set2, active compounds read low 0.98 | locus YJL187C, strain SWE1 (second series), active compounds read low 0.994 | locus YJL187C, strain SWE1, active compounds read low 1
